Molecules are shown by their SMILES. Among all 340,000 compounds or so, about 200 (0.059%) were called active. The sample as a whole holds a higher share of actives than the screen did. Values without a mark were called inactive. Rule as the data show it: active = inhibition above about 34%; inactive = the rest.

One may read the inhibition as the change of the read-out against control, counted positive when it falls.

Sequence of Diacylglycerol lipase-beta (Homo sapiens) (Q8NCG7 whole entry, looked up): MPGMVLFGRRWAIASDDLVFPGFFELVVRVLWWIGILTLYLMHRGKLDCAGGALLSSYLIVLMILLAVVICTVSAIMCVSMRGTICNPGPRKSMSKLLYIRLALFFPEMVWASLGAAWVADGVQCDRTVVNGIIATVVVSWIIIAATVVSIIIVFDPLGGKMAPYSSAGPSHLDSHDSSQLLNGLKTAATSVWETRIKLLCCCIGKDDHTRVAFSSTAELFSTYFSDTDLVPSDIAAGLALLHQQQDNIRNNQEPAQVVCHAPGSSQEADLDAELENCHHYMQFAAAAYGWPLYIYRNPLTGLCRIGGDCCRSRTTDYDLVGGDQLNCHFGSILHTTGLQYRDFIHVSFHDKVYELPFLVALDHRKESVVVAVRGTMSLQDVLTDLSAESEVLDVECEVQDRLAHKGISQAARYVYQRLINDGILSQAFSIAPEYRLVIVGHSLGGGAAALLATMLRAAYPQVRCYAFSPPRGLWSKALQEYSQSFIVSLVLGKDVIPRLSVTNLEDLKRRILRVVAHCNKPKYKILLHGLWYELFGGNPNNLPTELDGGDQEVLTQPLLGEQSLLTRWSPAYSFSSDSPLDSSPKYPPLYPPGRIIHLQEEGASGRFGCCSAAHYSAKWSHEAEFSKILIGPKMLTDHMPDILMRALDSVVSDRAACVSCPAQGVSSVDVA

This assay has as its target Diacylglycerol lipase-beta (Homo sapiens) (UniProt Q8NCG7). Briefly: inhibition of human DAGLB hydrolase activity – biochemical, fluorescence, HTS, primary screen (AID 504411).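 Also: 0% = enzyme with vehicle and 100% = wells lacking enzyme.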 The settings on record: HEK293T DAGLB membrane lysate, EnzChek fluorogenic substrate; at 5.17 µM; hits give high values.
In the case of `COc1ccc(C(=O)CN2C(=O)NC3(CCc4ccccc43)C2=O)c(OC)c1` (stereo not given), the inhibition is -2.52%.
In the case of `COc1ccc(/C=C/CN2CCN(Cc3ccc(C)cc3)C(CCO)C2)cc1` (stereo not given), the inhibition was -2.8%.
Regarding `O=C(Nc1c2c(nn1-c1cccc(Cl)c1)CS(=O)(=O)C2)c1cccs1`, the inhibition is -3.19%.
Turning to `COc1ccc(C(=O)OCC(=O)Nc2cc(C)on2)cc1F`, the inhibition is 1.42%.
For the molecule `O=C(NNC(=O)c1ccccc1O)c1ccccc1O`, the inhibition is 3.19%.
Regarding `CC(=O)N1CCc2ccc(N)cc21`, the inhibition is -0.55%.
Turning to `Cc1ccccc1CSc1nnc(Cn2c(=O)sc3ccccc32)n1C`, the inhibition was 0.6%.
As for `CCCN1C(=O)C(NS(=O)(=O)c2ccc(N)cc2)(C(F)(F)F)C(C(=O)OC)=C1C` (stereo not given), the inhibition is 0.93%.
Consider `COc1ccccc1C1CCN(C(=S)Nc2ccc(Br)cc2)CC1`, for which the inhibition was 23.2%.
The figure for `COc1ccc(-c2nc(N)sc2C2(O)C(=O)Nc3c(Br)cc(F)cc32)cc1OC` (stereo not given) is -0.83%; for `CN(C(=O)CSc1nnc(C2CC2)n1C)C1CCCc2ccccc21` (stereo not given) it is 1.81%.
On to `Cc1c(C(=O)NCC(c2ccco2)N2CCCC2)oc2ccc(Cl)cc12` (stereo not given), for which the inhibition is -3.86%.
To `N#CC(Cc1cc2ccccc2n1S(=O)(=O)c1ccccc1)OCc1ccccc1` (stereo not given) belongs -8.05%.
The figure for `CC(=O)Nc1ccc(NS(=O)(=O)c2cc(C)sc2C)cc1` is 2.41%; for `COc1cc(C2C(C(=O)c3sc(C)nc3C)=C(O)C(=O)N2CCN(C)C)cc(OC)c1OC` (stereo not given) it is 0.65%; for `COc1ccc(CCNC(=O)c2ccc(NC(=O)CC3SC(N4CCCCC4)=NC3=O)cc2)cc1OC` (stereo not given) it is 2.1%.
With `O=C(c1ccc(=O)[nH]c1)N(Cc1ccco1)C1(C(=O)NC2CCCCC2)CCCCC1`, the inhibition is -1.49%.
As for `COc1ccc(CN2CCN(Cc3cn(C)nc3-c3ccccc3)CC2CCO)c(C)c1C` (stereo not given), the inhibition is -4.22%.
As for `COc1ccc(S(=O)(=O)Nc2ccccc2C(=O)N2CCCC2)cc1C`, the inhibition is 0.86%.
`CCOC(=O)c1c(NC(=O)CCCN2CCOCC2)sc2c1CC(C)(C)OC2`: the inhibition was -0.04%.
`OC(c1ccccc1)c1nccn1Cc1ccccc1` (stereo not given): the inhibition was 0.02%.
As to `CCc1c(C)sc(NC(=O)c2cccs2)c1C(N)=O`, the inhibition is -1.07%.
To `CN(c1ccc(OCC(=O)OCC(=O)Nc2cccc([N+](=O)[O-])c2)cc1)S(=O)(=O)c1ccc(F)cc1` belongs -2.67%.
Regarding `CN1CCC(N(C)C(=O)c2ccc(Cl)c(S(=O)(=O)Nc3ccc(Cl)cc3)c2)CC1`, the inhibition was -0.08%.
The figure for `Cc1sc(NC(=O)C2C3CCC(O3)C2C(=O)O)c(C(=O)OC(C)C)c1-c1ccc(Cl)cc1` (stereo not given) is 6.11%; for `Cc1ccc(S(=O)(=O)N2[C@@H](c3ccc(Br)cc3)C(C(=O)O)=C[C@H]2CC2CCCC2)cc1` it is 7.5%; for `CS(=O)(=O)N1CCCC(C(=O)Nc2ccccc2C(F)(F)F)C1` (stereo not given) it is -1.81%.
For `O=C(Cn1ncc2c3ccccc3n(Cc3ccccc3)c2c1=O)NCCCN1CCOCC1`, the inhibition is -2.32%.
The figure for `O=C(O)CC(c1ccccc1F)N1Cc2ccccc2C1=O` (stereo not given) is 1.06%; for `c1ccc2c(c1)OCCOCCOCCO2` it is 0.06%.
To `O=c1oc(-c2ccccc2NS(=O)(=O)c2ccc(Cl)cc2)nc2ccccc12` belongs 6.09%; to `CCOc1ccc(-n2cnc3c(=O)[nH]c(N)nc32)cc1`, 0.5%.
Take `CN(c1ccccn1)c1ncnc2[nH]ncc12`: the inhibition was 0.01%.
Consider `CC(NC(=O)c1ccc(S(=O)(=O)Nc2ccccc2)cc1)c1ccc(S(N)(=O)=O)cc1` (stereo not given), for which the inhibition was 1.2%.
To `CN(C)c1ccc(NC(=O)CN2C3CCCC2CC(NC(=O)c2ccccc2)C3)cc1` (stereo not given) belongs 0.94%.
To `Cc1ccccc1C(=O)N1CCC(C(=O)Nc2ccc(S(=O)(=O)N(C)C(C)C)cc2)CC1` belongs -0.44%.
The figure for `CCOc1ccc(S(=O)(=O)NCCC(=O)NCC(C)(C)N2CCOCC2)cc1` is 1.14%; for `CSC1=N/C(=C\C=C\c2cccs2)C(=O)S1` it is 6.62%; for `CC(=O)Nc1ccc(C(=O)Nc2cccc(S(=O)(=O)NC3=NCCC3)c2)cc1` it is -2.22%.
Consider `COc1ccc(C2=NS(=O)(=O)N(C)C(C(=O)NC(C)c3ccccc3)=C2)cc1` (stereo not given), for which the inhibition was -1.27%.
For `C=CCC(NCCCO)c1cccc(OC)c1OC` (stereo not given), the inhibition was -0.64%.
Consider `CCOC(=O)CN(C(=O)COc1nc(-c2ccccc2)cc(C)c1C#N)c1ccc(F)cc1`, for which the inhibition was -4.62%.
Take `COCCCN1C(=O)C(CC(=O)NCc2cccs2)CC(C(=O)N2CCOCC2)=C1C` (stereo not given): the inhibition is -1.14%.
To `Cc1ccc(Cc2c(-c3ccccc3)nc3ccc(Cl)cn23)cc1` belongs -5.98%; to `COc1ccc(S(=O)(=O)Nc2ccc3cn[nH]c3c2)cc1[N+](=O)[O-]`, -1.73%.
As for `Cc1cccc(Nc2nc3c(S(=O)(=O)c4ccccc4)nnn3c3ccccc23)c1C`, the inhibition was 0.26%.
The figure for `CCOc1ncccc1C(=O)NNC(=O)c1cccc(S(=O)(=O)Nc2ccccc2OC)c1` is 1.16%.
The figure for `CC(=O)Nc1ccc(/C(C)=N/NC(=O)CN(c2ccccc2Br)S(C)(=O)=O)cc1` is 1.17%; for `CSCCC(=O)N1CCCC(CNC(=O)c2ccccc2Cl)C1` (stereo not given) it is -3.33%; for `CCOCCn1[nH]c2ccccc2c1=O` it is -1.38%.
Consider `Cc1ccc(OCCCCN2CCCCC2)c(Br)c1`, for which the inhibition is 1.62%.
To `Cn1c(-c2ccc(C(=O)c3ccccc3)s2)nc2ccccc21` belongs -0.73%; to `Cc1ccc(CC(=O)N(C)CC(=O)N(CC(C)C)c2c(N)n(CC(C)C)c(=O)[nH]c2=O)cc1C`, 1.88%.
To `CCOc1ccc(C(O)Cn2c(=N)n(CCN3CCCCC3)c3ccccc32)cc1` (stereo not given) belongs -2.39%.
`O=C1Cc2cc(S(=O)(=O)Nc3cccc(F)c3)ccc2N1`: the inhibition is 0.82%.
Turning to `COC(=O)c1cccc(NS(C)(=O)=O)c1`, the inhibition is -0.97%.
The figure for `NC(N)=Nc1nc2ccc(Br)cc2c(=O)[nH]1` is -0.46%; for `Cc1nn(-c2ncccn2)c2c1C(=O)CC(C)(C)C2Br` (stereo not given) it is -0.78%.
The figure for `O=C(Oc1cccc(N2C(=O)C3C4c5ccccc5C(c5ccccc54)C3C2=O)c1)c1ccco1` (stereo not given) is 34.9% (active); for `COc1ccc(N(CC(=O)N2CCOCC2)S(=O)(=O)c2ccccc2)cc1Cl` it is -0.45%; for `CCn1c(SCC(=O)N2CCCC2=O)nc2ccccc21` it is -0.5%.
Turning to `CCCNC(=O)CN(Cc1ccccc1F)S(=O)(=O)c1ccc(C)cc1`, the inhibition is 1.71%.
To `COC(=O)CC1=NN(c2nc(C)cc(C)n2)C(=O)C1` belongs -2.2%.
The figure for `CCOC(=O)N1CCC(O)(c2cc(C)c(C)cc2C)CC1` is -4.76%.
To `O=C(CN1CCC(NC(=O)C2CC2)CC1)Nc1ccccc1[N+](=O)[O-]` belongs 1.28%; to `COc1ccc(CNC(=O)c2ccc3oc(C(C)C)nc3c2)cc1`, -2.02%; to `Cc1ccc(/C=N/NC(=O)COc2ccccc2-c2ccccc2)cc1`, -8.44%.
Turning to `C=CCOc1nc2c(c(=O)n(C)c(=O)n2C)n1Cc1ccc(Cl)cc1Cl`, the inhibition is -0.75%.
For the molecule `O=C(/C=C/c1ccc(Cl)cc1)NCCCn1ccnc1`, the inhibition was -2.05%.
As for `COc1ccc(/C=N/OCc2ccccc2C#N)c(OC)c1`, the inhibition was -2.91%.
With `O=C1C(=O)N(CCN2CCOCC2)C(c2ccccn2)/C1=C(/O)c1ccc(Cl)cc1` (stereo not given), the inhibition was 1.82%.
Turning to `CC(NC(=O)c1ccccc1SCC(=O)N1CCCC1)c1ccccc1` (stereo not given), the inhibition was 0.41%.
As to `CCC(Oc1ccccc1C)C(=O)Nc1ccc(S(=O)(=O)Nc2cc(C)on2)cc1` (stereo not given), the inhibition is 2.56%.
To `COc1ccc(C(=O)Cn2nnc(-c3ccc(N4CCOCC4)cc3)n2)cc1OC` belongs 0.4%; to `Cc1oc2cc3oc(=O)ccc3cc2c1C`, -1.48%; to `O=C1C=C(NCCNc2c(F)c(F)c(CO)c(F)c2F)CCC1`, 0.21%.
As for `CCOC(=O)C1CCN(C(=O)C2(NC(=O)Nc3cccc(F)c3)CCCCC2)CC1`, the inhibition was 1.05%.
The figure for `O=C(CCc1ccc(O)cc1)NN=Cc1cc(Br)ccc1O` is 3.63%; for `Cc1ccccc1C(=O)NNC(=O)CN1C(=O)c2ccccc2C1=O` it is 0.77%.
The figure for `O=C(Cc1ccc(Cl)cc1)NCc1nc(-c2ccccc2)no1` is -5.92%.
To `Cc1ccc(Cl)c(NC(=O)CN(C)CC(=O)Nc2ccc(F)c(F)c2F)c1Cl` belongs 2.92%; to `CCOc1nnc(C)c2c(C)n(-c3cccc(Cl)c3)nc12`, -5.36%; to `COc1ccccc1C(=O)NC(=O)COC(=O)C1CC1`, 3.34%.
Regarding `O=S1(=O)CCO[C@H]2Cc3ccccc3[C@H]2N1Cc1ccccc1`, the inhibition was -1.47%.
For the molecule `Nc1ccccc1-c1nc2ccncc2[nH]1`, the inhibition is 0.67%.
To `COc1ccccc1NS(=O)(=O)c1ccc(C(=O)N2CCN(c3ccccc3O)CC2)cc1` belongs 3.47%.
As to `Cc1nc(NC(=O)c2ccc3c(c2)OCCO3)ccc1Br`, the inhibition was -9.56%.
To `Cc1ccc(-c2nn(C(C)(C)C)c3ncnc(N)c23)cc1` belongs -2.33%.
Consider `Cc1cc(NC(=O)Nc2c[nH]c(=O)[nH]c2=O)ccc1Br`, for which the inhibition is -0.76%.
The figure for `C/C(=N\OCC(=O)Nc1ccc(Br)cc1)c1cccs1` is -7.81%.
